The campaign covered roughly 300,000 compounds. About 660 (0.22%) were called active. For the sample, actives were picked, then their nearest neighbours and some compounds at random. Unmarked numbers belong to inactive results.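 How the source made its calls: active means mean replicate score, as percent of positive control, at or above 50; inconclusive means mean below 50 but at least one replicate at or above 50; inactive means mean and every replicate below 50.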
Assay: blockers of SFLLRN-triggered platelet ATP release – cell-based, MLPCN, human platelets, primary screen (AID 1663)
Settings: human platelet-rich plasma, SFLLRN dense granule ATP release, luminescence; stronger effect = higher value;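 compounds screened at 7.5 µM in platelet-rich plasma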

SMILES	inhibition
Cc1ccnc(NC(=O)c2ccoc2C)c1	50.8% (active)
Cc1nc(N)c(Br)c(C)c1Br	-11.2%
COc1ccc(/C=N/NC(=O)c2ccccc2)cc1OS(=O)(=O)c1ccccc1	2.24%
COc1ccccc1OCc1ccc(C(=O)N2CCN(C)CC2)o1	-1.97%
CCN(CC)S(=O)(=O)c1ccc(-c2cn3ccc(C)cc3n2)cc1	5.08%
COc1cc2c(cc1OC)CN(CC(=O)Nc1ccc(F)cc1)CC2	7.57%
CC(=O)Nc1ccc(CN2CCC(Oc3ccc(C(=O)N4CCCC4)cc3)CC2)cc1	-7.89%
C=CCN(C(=O)Nc1ccc2c(c1)nc(C)n2C)c1ccccc1	3.61%
Cc1ccc2c(C)c(C(=O)N(C)CCC3CCCCO3)oc2c1C (stereo not given)	4.71%
CC(=O)c1nnn(-c2ccc(Cl)cc2C#N)c1C	-27.7%
COc1ccc(C(=O)N2CCCC(C(=O)c3ccccc3OC)C2)cc1OC (stereo not given)	2.76%
CCOc1ccc(C2C3=C(CCCC3=O)N(CC(=O)O)C3=C2C(=O)CCC3)cc1	-23.7%
COc1cc(SC)ccc1C(=O)Nc1cc(C)ccn1	5.66%
CCN(CC(=O)NCc1cccs1)S(=O)(=O)c1ccc(NC(C)=O)cc1	-21.6%
COc1ccc(-c2cn3ccsc3n2)cc1	16.7%
Brc1ccc(C2CC(c3ccccc3)=Nc3ccccc3N2)cc1 (stereo not given)	7.02%
CCn1c(SCC(=O)NC2CCCC2)nnc1-c1ccoc1C	-1.97%
CC(C)Cn1c(=O)c2ccccc2n2c(CCC(=O)NCc3ccccn3)nnc12	3.52%
Cc1ccc(-c2nc3ccccc3[nH]2)cc1N	17.1%
Cn1cc([N+](=O)[O-])c(C(=O)Nc2ccc3c(c2)OCCO3)n1	31.8%
O=C(Nc1ccn(Cc2ccccc2)n1)c1cccc(F)c1	7.39%
CC(=O)Nc1ccc(C(=O)/C=C/c2ccc[nH]2)cc1	-21.1%
CCOc1ccc(S(=O)(=O)N2CCC(C(=O)NCc3ccccn3)CC2)cc1Cl	-1.17%
O=C(CSc1nnc(SCc2ccc(F)cc2)s1)Nc1ccc(C(=O)O)cc1	65.9% (active)

SMILES	inhibition
CCN(CC)C(=O)Oc1ccc(Br)cc1C(=O)Nc1ccc(F)c(Cl)c1	-3.91%
COc1ccc(NC(=O)CC(NC(C)c2ccccc2)C(=O)O)cc1 (stereo not given)	-14.9%
Cc1onc(C(=O)Nc2ccc3c(c2)OCO3)c1[N+](=O)[O-]	75.7% (active)
Cc1cccc(Cn2c(N3CCN(c4ccccc4)CC3)nc3c2c(=O)n(C)c(=O)n3C)c1	1.96%
COc1ccccc1NC(=O)Nc1nnc(Cc2ccc(F)cc2)s1	1.62%
C=CCNCCCCOc1ccccc1	3.06%
CCOC(=O)C1CCN(Cc2nnc(-c3cccc(Br)c3)o2)CC1	2.47%
O=[N+]([O-])c1ncc(Br)cc1Nc1ccccc1	-1.96%
Cc1ncn2cc(-c3ccc(Cl)cc3Cl)[nH]c(=O)c12	-3%
O=C(CCN1CCc2ccccc2C(O)(c2ccccc2)C1)c1ccc2c(c1)OCCO2 (stereo not given)	-76.9%
O=C(Nc1cccc(-c2cscn2)c1)C1CCN(Cc2ccsc2)CC1	-6.81%
Cc1ccc(OCC(=O)Oc2ccccc2[N+](=O)[O-])cc1	-2.97%
O=C1/C(=C/c2ccc(F)cc2)SC(=S)N1NS(=O)(=O)c1ccccc1	-3.17%
CCCCc1ccc(S(N)(=O)=O)cc1	5.59%
O=C(Nc1ccc(Cl)cc1)Nc1ccc(Oc2cccnc2)nc1	2.76%
Cc1ccc(NC(=O)OCc2cncs2)cc1	-1.58%
CN(C)S(=O)(=O)c1cccc(C(=O)OCC(=O)N2CCCC2=O)c1	-9.7%
C/C(=N\N=C(N)N)c1ccc(Cl)cc1	-7.88%
Cc1cccc(N2CC(C)Cn3c2nc2c3c(=O)n(CC(=O)OCc3ccccc3)c(=O)n2C)c1 (stereo not given)	55.7% (active)
O=C(CCn1nnnc1CN1CCOCC1)N1CCC(c2ccccc2Cl)C1 (stereo not given)	2.44%
Cc1ccc2c(cnn2C(=O)CCC(=O)NC2CCCC2)c1	6.24%
COC(=O)CN1C(=O)C(C)(C)Oc2ccc(C(=O)Nc3cccc(OC)c3)cc21	-3.5%
Cc1csc(Nc2ccc(Cl)cc2)[n+]1-c1ccc(Cl)cc1	-1.67%
O=C(Oc1ccc(Br)cc1)c1cccnc1	3.93%

SMILES	inhibition
Cc1c(C#N)c(NC(=O)c2ccccc2)n(Cc2ccccc2)c1C	-12.1%
Cc1sc2ncn(CC(=O)NCCCC(=O)N(C)Cc3ccccc3)c(=O)c2c1C	10.8%
COc1ccc(-c2nc(N)sc2C2(O)C(=O)Nc3c(Br)cc(F)cc32)cc1OC (stereo not given)	7.83%
COc1ccc(C2=NS(=O)(=O)N(C)C(C(=O)N(C)Cc3ccccc3)=C2)cc1	0.338%
CCOC(=O)N1CCN(C(=O)c2ccc3c(=O)n(CCc4ccc(OC)c(OC)c4)c(=O)[nH]c3c2)CC1	-6.61%
O=C(Nc1ccn(Cc2ccc(F)cc2)n1)c1ccncc1	50.5% (active)
Cc1nc2ccc(C(=O)N/N=C/c3ccc(O)cc3)cc2[nH]1	-1.64%
Cn1nc(C(F)(F)F)c(C(=O)Nc2cccc(C(F)(F)F)c2)c1SCc1ccc(Cl)cc1	0.563%
CCCCNC(=O)C1(c2ccc(OC)cc2)CCOCC1	4.45%
CCOC(=O)C1C(c2ccc(Cl)cc2)NC(=S)NC1(O)C(F)(F)F (stereo not given)	-3.31%
COc1ccc(Cc2nnc(NC(=O)c3ccc(OC)cc3OC)s2)cc1	-12.4%
O=C(O)CC/C(=C\c1cc2c(cc1Br)OCO2)c1nc2ccccc2s1	17.4%
Cc1cc(C)cc(OCC(=O)O/N=C(\N)Cc2ccc([N+](=O)[O-])cc2)c1	1.64%
O=C(C[n+]1ccccc1)N/N=C/c1ccc(O)cc1	2.83%
Cc1ccc(NS(=O)(=O)c2ccc(C(=O)NCCCN3CCOCC3)cc2)cc1	-3.44%
CCn1c(SC(C)C(=O)Nc2ccc(N3CCOCC3)cc2)nnc1-c1ccco1 (stereo not given)	-6.89%
CC[n+]1cc(C)ccc1/C=C/c1ccc(N(C)C)cc1	9.22%
COc1ccc(NC(=O)CC2C(=O)OCC3CCCCN32)cc1Cl (stereo not given)	7.17%
O=C(Nc1ccn(Cc2ccccc2)n1)c1n[nH]c([N+](=O)[O-])c1Cl	0.241%
COCCN(CCOC)c1nc(N)c2c(N)nc3c(c2c1C#N)CC(=O)N3Cc1ccc(Cl)cc1	-8.74%
COc1cc(NC(=S)NNC(=O)CC(C)C)c(OC)cc1Cl	-6.51%
Cc1ccnc(NC(=O)CNC(=O)c2ccccc2)c1	-2.51%
COc1ccc(C(=O)OCC(=O)NC(=O)CCSc2ccccc2)cc1	-1.32%
Cc1nn(C)c(Cl)c1CN1CCC(Oc2ccc(C(=O)N3CCCC3)cc2)CC1	0.366%

SMILES	inhibition
COc1ccc(-c2cn3ccc(C)cc3n2)cc1	64.2% (active)
CCOc1ccc(CCNC(=O)COC(=O)C2CCN(c3ccc(C(F)(F)F)cn3)CC2)cc1OCC	-1.24%
Cc1cc(C(F)(F)F)nn1-c1nc(-c2ccco2)cc(C(F)(F)F)n1	0.688%
CCC(C)(C)NC(=O)CN(C(=O)CCC(=O)Nc1cc(C)ccn1)c1ccc2c(c1)OCCO2	0.138%
CCOC(=O)Cc1cc(=O)[nH]c(/N=C(\N)Nc2ccc(OC)cc2)n1	8.61%
COc1ccc(NC(=O)/C(Cl)=C(/Cl)S(=O)Cc2ccc(C)cc2)cn1 (stereo not given)	59% (active)
Cn1c(=O)n(CCc2ccccc2)c(=O)c2c1nc1n2CCCN1c1ccccc1	-2.86%
NS(=O)(=O)c1ccc2nc(NC(=O)C3=COCCO3)sc2c1	-2.24%
COC(=O)[C@@]12CCCN1[C@H](c1ccc(-c3ccc(F)cc3)c(OC)c1)[C@H]1C(=O)N(C)C(=O)[C@H]12	0.984%
COC(=O)c1c(NC(=O)c2ccccc2F)sc2c1C(C(=O)OC)CC2 (stereo not given)	2.31%
O=C1[C@@H]2C(c3cccnc3)=NO[C@@H]2C(=O)N1c1ccc(Cl)cc1Cl	3.23%
COc1ccc(C(=O)Nc2ccccc2C(=O)NCc2ccco2)cc1	12%
C=C(C)COc1ccc(-c2ncncc2-c2ccc(OC)cc2)c(O)c1	3.43%
CCOC(=O)C1C(c2ccc(OC)c(OC)c2)c2c([nH][nH]c2=O)CC1(C)O (stereo not given)	57.3% (active)
COc1ccc(C(=O)Nc2ccccc2C(=O)N/N=C/c2ccccc2OC)cc1	73.7% (active)
Cc1ccc(N=Cc2c(O)n(-c3nccs3)c(=O)c3ccccc23)c(C)c1	-7.35%
C/C(=N\Nc1nncc2ccccc12)c1ccc(Cl)c([N+](=O)[O-])c1	-6.62%
CC(=O)CCS(=O)(=O)c1ccc(C)c(C)c1	3.49%
COc1ccc(-n2cc(-c3ccccc3)c3c(=S)nc[nH]c32)cc1	5.15%
OCCC1CN(Cc2cccc(OC3CCCC3)c2)CCN1Cc1ccsc1 (stereo not given)	-11.2%
Cc1ccc(NC(=O)CSCC(=O)Nc2sccc2C#N)cc1	-1.59%
COc1ccc(CNC(=O)c2cc(C(=O)C3CC3)c[nH]2)cc1	-3.25%
O=C(CSc1ccc2nnc(-c3ccccc3)n2n1)N1CCCc2ccccc21	17.4%

Reference: PubChem BioAssay AID1663 (Broad Institute, 2009)
